Source: PubChem (National Center for Advancing Translational Sciences (NCATS))
G9a inh: inhibitors of human histone lysine methyltransferase G9a | Q96KQ7 | G9a H3K9 monomethylation, AlphaScreen, 2 h | Potency, µM (highest dose often 102 µM), without a hit: at the top dose activity, negative = inhibition, usual class: inhibitors | 350,000 compounds, 8.8% hits | AID 504332; also: % is scaled to controls: 0 for no effect and ±100 for the full control effect; nearly all actives have a fitted effect of over 75% in size
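Methyltransferase reactions run at room temperature for 2 h (20 nM enzyme, 500 nM biotin-H3K9 peptide, 20 uM SAM) after a 15 min compound preincubation; product detected by AlphaScreen beads and anti-H3K9me1 antibody.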
BAZ2B inh: inhibitors of human BAZ2B bromodomain. AlphaScreen BAZ2B-H3K14Ac peptide displacement. Potency, µM (top dose mostly 114 µM), for inactives: at the top dose activity change, negative = inhibition, most hits filed as inhibitors. 360,000 compounds, 4.4% hits. AID 504333; also: % is scaled to controls: 0 for no effect and ±100 for the full control effect; nearly all actives have a fitted effect of over 60% in size
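Complex of BAZ2B and biotin-H3K14Ac (50 nM apiece) forms over 30 min at RT, then faces library compounds up to 110 uM for another 30 min; AlphaScreen beads added, 20 min dark incubation, luminescence read.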
JMJD2A Tudor: JMJD2A Tudor domain (human) inhibition; AlphaScreen JMJD2A-Tudor / H3K4me3 peptide binding; Potency, µM (top dose mostly 114 µM), for inactives: at the highest dose activity change, negative = inhibition, most hits filed as inhibitors; 390,000 compounds, 4.4% hits; AID 504339; also: % is scaled to controls: 0 for no effect and ±100 for the full control effect; nearly all actives have a fitted effect of over 50% in size
L3MBTL1 inh: blocks human L3MBTL1; Q9Y468; AlphaScreen L3MBTL1–H3K9me1 peptide binding; Potency, µM (series often up to 57.1 µM), for the others: at the highest dose activity, negative = inhibition, usual class: inhibitors; 230,000 compounds, 0.66% hits; also: % is scaled to controls: 0 for no effect and ±100 for the full control effect; nearly all actives have a fitted effect of over 60% in size
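AlphaScreen assay: L3MBTL1 (50 nM final) was preincubated 30 min at room temperature with biotinylated H3(1-15)K9me1 peptide (75 nM final), then 30 min with library compounds; streptavidin donor and nickel chelate acceptor beads (10 ug/mL final) added, 30 min dark.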
GLS inhibitor: glutaminase GLS (human) inhibition | GLS enzymatic activity, qHTS titration | AID 624170 | Potency, µM (titrated, usually from 45.5 µM), without a hit: at the highest dose activity change, negative = inhibition, hits mostly inhibitors | 410,000 compounds, 0.21% hits | O94925; also: % is scaled to controls: 0 for no effect and ±100 for the full control effect
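Compounds were pin-transferred onto hKGA, after which L-glutamine (1 mM solution) and a detection mix of glutamate oxidase, HRP and Amplex Red were added. Initial and 30 min RT fluorescence reads were collected.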
HP1b binding inh: inhibitors of HP1-beta chromodomain binding to methylated histone tails; P83916; AlphaScreen HP1-beta / biotin-H3K9me3 peptide binding; Potency, µM (doses to about 114 µM), for the others: at the highest dose activity change, negative = inhibition, actives largely listed as inhibitors; 390,000 compounds, 0.56% hits; also: nearly all actives have a fitted effect of over 70% in size
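HP1-beta protein (50 nM final) preincubated 30 min at room temperature with biotinylated H3(1-18)K9me3 peptide (50 nM) in PBS pH 7.4, 0.01% Tween-20, then compound added for 30 min. AlphaScreen streptavidin donor/nickel chelate acceptor beads (10 ug/mL final), 30 min dark, luminescence read.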
The depositor's hits bear a star; [ ] = another dose, or the depositor's remark. In the library only some 10% were active in any assay of this set; here they are far more common. Calls follow the shape of the dose curve; as a rule, active = well fitted curve in the direction sought with a large enough effect; inconclusive = small, poorly fitted or top-dose-only effect, or another doubt; inactive = no such curve, though single readings can be large; an effect the other way counts as inactive or inconclusive. Potency is read from the fitted curve at half-maximal effect.

`COc1ccccc1Nc1nc(-c2cccc(N3C(=O)c4ccccc4C3=O)c2)cs1` gave G9a inh 25.1µM*, BAZ2B inh -2.6%, JMJD2A Tudor -12.8%, L3MBTL1 inh -4.2%, GLS inhibitor -6.4% and HP1b binding inh 17.2%.
Oc1ccccc1C1=Nc2ncnn2C(c2ccccc2)C1 (stereo not given) was read as G9a inh 17.8µM*, BAZ2B inh -25.3%, JMJD2A Tudor -23.1%, L3MBTL1 inh 6.5%, GLS inhibitor -23.3% and HP1b binding inh 2.5%.
COc1ccc(-c2noc(N3CCC(C(=O)Nc4ccc(C)c(F)c4)CC3)n2)cc1OC was read as G9a inh 7.7%[59 µM], BAZ2B inh 2.1%, JMJD2A Tudor 3.4%, GLS inhibitor -6.7% and HP1b binding inh 17.2%.
COc1ccc(OC)c(C(=O)NC(CC(N)=O)c2ccc(N3CCC(N4CCCC4)CC3)c([N+](=O)[O-])c2)c1 (stereo not given) was read as G9a inh -44.2%[12.7 µM], BAZ2B inh -28.6%, JMJD2A Tudor -24.8%, GLS inhibitor 3.6% and HP1b binding inh 16.1%.
For Cc1cccc(NC(=O)c2cnc3sc(N4CCCC4)nn3c2=O)c1C the results were G9a inh 9.5%[59 µM], BAZ2B inh 3.9%, JMJD2A Tudor 1.0%, GLS inhibitor 5.4% and HP1b binding inh 49.6%.
For COc1ccc(Cl)cc1S(=O)(=O)NCc1ccc2c(c1)CCN2C(=O)c1cccc(C)c1 the results were G9a inh 10.9%[59 µM], BAZ2B inh 20.8%, JMJD2A Tudor -13.6%, GLS inhibitor 7.4% and HP1b binding inh 47.2%[57 µM].
Screening COc1ccc(NC(=O)Cc2ccc(Cl)c(Cl)c2)cn1 returned G9a inh 1.7%, BAZ2B inh inconclusive, JMJD2A Tudor -1.4%, GLS inhibitor 3.6% and HP1b binding inh 14.5%.
For COc1cc(C(=O)NS(=O)(=O)c2ccccc2C)ccc1Cc1cn(C)c2ccc(NC(=O)OC3CCCC3)cc12 the results were G9a inh inconclusive, BAZ2B inh 50.1µM* and GLS inhibitor 1.1%.
Screening Cc1ccc2nc(C)cc(Nc3ccc4c(c3)OCCO4)c2c1 returned G9a inh 44.7µM*, BAZ2B inh 6.7%, JMJD2A Tudor -19.2%, GLS inhibitor 16.6% and HP1b binding inh 8.5%.
For COc1ccc(Cl)cc1NC(=O)Cn1ccn(Cc2ccc(C)cc2)c(=O)c1=O the results were G9a inh inconclusive, BAZ2B inh -12.5%, JMJD2A Tudor -28.9%, GLS inhibitor 7.1% and HP1b binding inh 24.7%.
O=C(Nc1ccc(N2CCN(C(=O)c3ccccc3)CC2)cc1)c1cc2ccccc2o1 was read as G9a inh 9.4%[59 µM], BAZ2B inh 3.3%, JMJD2A Tudor 5.3%, L3MBTL1 inh -1.3%, GLS inhibitor -7.0% and HP1b binding inh 22.5%.
CCOc1ccccc1NC(=O)CSc1nc2c(oc3ccccc32)c(=O)n1-c1ccc(F)cc1 was read as G9a inh 5.6%[59 µM], BAZ2B inh -2.4%, JMJD2A Tudor 0.0%, GLS inhibitor 4.6% and HP1b binding inh 33.6%.
Cn1cc(CCNC(=O)CC2C(=O)NCCN2CC(c2ccccc2)c2ccccc2)cn1 (stereo not given) was read as G9a inh 12.6µM*, BAZ2B inh -7.4%, JMJD2A Tudor -35.1%, L3MBTL1 inh -1.8%, GLS inhibitor -2.1% and HP1b binding inh 56.7%.
For CCN(C(=O)c1cc2c(s1)-c1c(C)cccc1OC2)c1cc(C)ccc1C the results were G9a inh 87.6%[59 µM], BAZ2B inh 52.8%, JMJD2A Tudor 91.3%, GLS inhibitor 12.9% and HP1b binding inh 130.5%.
`O=S(=O)(c1ccc2c(c1)OCCO2)N1CCN(S(=O)(=O)c2ccc(Br)cc2F)CC1` gave JMJD2A Tudor -15.8%.
Screening CCOC(=O)c1cnc(Cc2ccccc2)[nH]c1=O returned G9a inh 8.7%[0.501 µM], BAZ2B inh -1.0%, JMJD2A Tudor -11.0%, L3MBTL1 inh 8.3%[2.29 µM], GLS inhibitor 0.0% and HP1b binding inh 21.8%.
COCCSc1nnc(NS(=O)(=O)c2ccc(F)cc2)s1 was read as G9a inh 31.6µM*, BAZ2B inh -26.7%, JMJD2A Tudor -12.5%, L3MBTL1 inh 1.5%, GLS inhibitor 3.0% and HP1b binding inh 36.4%.
For Nc1nc(-c2ccccn2)nc(N)c1Cc1ccccc1F the results were G9a inh -0.5%, BAZ2B inh 6.31µM*, JMJD2A Tudor inconclusive, L3MBTL1 inh 3.98µM*, GLS inhibitor 5.9% and HP1b binding inh 41.9%.
CCN1CCN(c2cc(C)c3cc(NC(=S)N(CC)CC)ccc3n2)CC1 was read as G9a inh 35.5µM*, BAZ2B inh inconclusive, JMJD2A Tudor inconclusive, GLS inhibitor 56.7% and HP1b binding inh 0.9%[57 µM].
For Cc1ccc(C(=O)NCCC(C)C)cc1NC(=O)c1nsc2ccccc12 the results were G9a inh 6.9%[59 µM], BAZ2B inh 0.1%, JMJD2A Tudor -7.1%, GLS inhibitor -1.4% and HP1b binding inh 23.7%[57 µM].
Cc1ccc(-c2csc(NCCn3c(-c4ccncc4)nc4ccccc43)n2)cc1 was read as G9a inh 20µM*, BAZ2B inh -37.0%, JMJD2A Tudor -22.7%, L3MBTL1 inh -3.1%, GLS inhibitor 1.0% and HP1b binding inh 5.9%.
`COc1ccc2c(C)cc(SCC(=O)Nc3ncc(Cl)cc3Cl)nc2c1` gave G9a inh 25.1µM*, BAZ2B inh -2.6%, JMJD2A Tudor -5.7%, L3MBTL1 inh -8.6%, GLS inhibitor 0.1% and HP1b binding inh 25.5%.
For Cc1cc(SCC(=O)Nc2ncc(Cl)cc2Cl)nc2ccccc12 the results were G9a inh -6.4%[59 µM], BAZ2B inh -30.5%, JMJD2A Tudor -8.2%, L3MBTL1 inh 6.6%, GLS inhibitor 9.4% and HP1b binding inh 13.5%.
`OC(CNc1ccccc1)Cn1ccc2ccccc21` (stereo not given) gave G9a inh 31.6µM*, BAZ2B inh 35.5µM*, JMJD2A Tudor 3.98µM*, L3MBTL1 inh -23.9%, GLS inhibitor -3.8% and HP1b binding inh inconclusive.
Screening COc1ccc(N2CCN(CCCNC(=O)c3cc4sccc4n3C)CC2)cc1 returned G9a inh 14.1µM*, BAZ2B inh 39.8µM*, JMJD2A Tudor 31.6µM*, L3MBTL1 inh inconclusive, GLS inhibitor 45.9% and HP1b binding inh -52.3%.
For COC1CCN(Cc2c(C(=O)N3CCc4ccccc4C3)nc3ccc(Cl)cn23)CC1 the results were BAZ2B inh -5.1%, JMJD2A Tudor -10.4%, GLS inhibitor 0.8% and HP1b binding inh 11.5%.
